Screens deposited in PubChem BioAssay by Broad Institute.
Only a selection was taken, and hits are over-represented in it overall.
IDE exosite FP: exo-site inhibitors of human insulin-degrading enzyme. P14735. purified IDE, FL-6b probe fluorescence polarization; stronger effect = lower value. z-score at 20 µM. 17,000 compounds, 6.3% hits;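 active means z-score of -3 or lower, meaning strong loss of probe binding signal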;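 further: His-tagged human IDE residues 42-1019 made in E. coli with 30 nM FL-6b probe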
Target sequence (P14735 42-1019 limits assumed): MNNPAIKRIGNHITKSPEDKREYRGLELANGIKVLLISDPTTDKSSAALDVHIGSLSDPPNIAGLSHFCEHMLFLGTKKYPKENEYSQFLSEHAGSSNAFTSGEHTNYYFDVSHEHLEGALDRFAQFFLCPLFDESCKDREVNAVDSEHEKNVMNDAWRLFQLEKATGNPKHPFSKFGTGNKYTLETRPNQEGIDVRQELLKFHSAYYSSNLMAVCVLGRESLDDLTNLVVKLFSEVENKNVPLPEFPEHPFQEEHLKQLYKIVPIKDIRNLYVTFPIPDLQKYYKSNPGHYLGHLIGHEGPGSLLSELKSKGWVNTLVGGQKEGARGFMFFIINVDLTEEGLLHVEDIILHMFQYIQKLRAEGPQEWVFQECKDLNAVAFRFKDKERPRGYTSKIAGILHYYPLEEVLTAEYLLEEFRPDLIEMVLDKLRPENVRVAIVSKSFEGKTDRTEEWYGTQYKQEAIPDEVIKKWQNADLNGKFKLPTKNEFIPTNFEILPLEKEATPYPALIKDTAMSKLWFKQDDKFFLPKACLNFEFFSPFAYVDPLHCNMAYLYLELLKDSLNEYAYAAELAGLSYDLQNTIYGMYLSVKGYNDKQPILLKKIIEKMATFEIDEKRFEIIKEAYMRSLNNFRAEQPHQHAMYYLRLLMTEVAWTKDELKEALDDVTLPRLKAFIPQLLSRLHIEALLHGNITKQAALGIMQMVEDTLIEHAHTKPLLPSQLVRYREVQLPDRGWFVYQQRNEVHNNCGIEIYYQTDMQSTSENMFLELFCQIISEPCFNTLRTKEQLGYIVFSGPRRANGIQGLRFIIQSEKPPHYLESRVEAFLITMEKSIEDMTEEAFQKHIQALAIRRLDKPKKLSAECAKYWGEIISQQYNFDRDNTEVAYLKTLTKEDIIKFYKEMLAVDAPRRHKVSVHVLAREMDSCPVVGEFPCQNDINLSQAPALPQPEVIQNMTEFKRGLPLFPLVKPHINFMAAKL
* = called active by the depositor.

COCC(=O)N1CC(=O)N2[C@@H](CO)[C@H](c3ccc(C#Cc4cccc(OC)c4)cc3)[C@@H]2C1 was read as IDE exosite FP -5*.
COc1ccccc1NC(=O)N1CC(=O)N2[C@H](CO)[C@@H](c3ccc(-c4cccc(C)c4)cc3)[C@@H]2C1 was read as IDE exosite FP -9.4*.
For Cc1ccc(-c2ccc([C@@H]3[C@@H](CO)N4CCCCN(C)C[C@H]34)cc2)cc1 the results were IDE exosite FP 1.2.
For COc1cccc(CN2CC3(CCN(S(C)(=O)=O)CC3)c3c(n(C)c4cc(OC)ccc34)[C@@H]2CO)c1 the results were IDE exosite FP -2.5.
For COc1ccccc1C(=O)Nc1ccc2c(c1)C(=O)N(C)C[C@@H](OC)[C@@H](C)CN(C(C)=O)[C@H](C)CO2 the results were IDE exosite FP 0.063.
For C[C@H](CO)N1C[C@H](C)[C@H](CN(C)Cc2ccccc2C(F)(F)F)OCc2ccccc2-c2ccccc2C1=O the results were IDE exosite FP -0.21.
CCS(=O)(=O)N1[C@H](CO)[C@H](c2ccc(-c3cccc(F)c3)cc2)[C@@H]1C#N was read as IDE exosite FP -2.
For O=C(C1CCOCC1)N1CC2(C1)[C@@H](c1ccccc1)[C@@H](CO)N2C(=O)CC1CC1 the results were IDE exosite FP 0.49.
COc1ccccc1NC(=O)N1CC(=O)N2[C@H](CO)[C@@H](c3ccc(C#Cc4ccccc4)cc3)[C@@H]2C1 was read as IDE exosite FP 1.
`CC(C)CC#Cc1ccc([C@@H]2[C@H]3CN(C(=O)NC4CCCC4)CCCCN3[C@H]2CO)cc1` gave IDE exosite FP -0.062.
For COCC(=O)N1CCCCN2[C@H](CO)[C@H](c3ccc(-c4cccc(C)c4)cc3)[C@H]2C1 the results were IDE exosite FP -4.7*.
`OC[C@H]1[C@@H](c2ccc(C#CC3(O)CCCC3)cc2)[C@@H]2CN(Cc3ccncc3)CCCCN12` gave IDE exosite FP 4.1.
Screening Cc1ccccc1-c1ccc([C@H]2[C@H](CO)N3CCCCN(C(=O)Nc4ccccc4)C[C@@H]23)cc1 returned IDE exosite FP -3.9*.
`CCC(=O)N1CC(=O)N2[C@H](C1)[C@@H](c1ccc(-c3ccc(C#N)cc3)cc1)[C@@H]2CO` gave IDE exosite FP -0.76.
Screening C/C=C/c1ccc([C@H]2[C@@H](CO)N(CC3CCCC3)C23CN(S(=O)(=O)CC)C3)cc1 returned IDE exosite FP -0.21.
`O=C(c1ccccc1F)N1CC(=O)N2[C@H](C1)[C@H](c1ccc(C#Cc3ccccc3)cc1)[C@@H]2CO` gave IDE exosite FP -3.4*.
For CC(=O)N1CCCCN2[C@H](C1)[C@@H](c1ccc(-c3cccc(C)c3)cc1)[C@@H]2CO the results were IDE exosite FP -14*.
O=C(Nc1ccccc1)N1CCCCN2[C@H](CO)[C@@H](c3ccc(-c4ccccc4F)cc3)[C@@H]2C1 was read as IDE exosite FP 4.5.
COCC(=O)N1CCCCN2[C@H](C1)[C@H](c1ccc(C#Cc3cccnc3)cc1)[C@@H]2CO was read as IDE exosite FP 0.39.
`COCC(=O)N1CC(=O)N2[C@H](CO)[C@H](c3ccc(C#Cc4cccnc4)cc3)[C@H]2C1` gave IDE exosite FP 2.
Screening COc1ccc(C#Cc2ccc([C@@H]3[C@H](CO)N4C(=O)CN(C(=O)c5ccncc5)C[C@@H]34)cc2)cc1 returned IDE exosite FP 3.3.
Screening CO[C@H]1CN(C)C(=O)c2ccc(NS(=O)(=O)c3ccc(C)cc3)cc2OC[C@@H](C)N(C)C[C@@H]1C returned IDE exosite FP -0.78.
O=S(=O)(Cc1ccccc1)N1CCCCN2[C@H](CO)[C@@H](c3ccc(C#Cc4ccccc4)cc3)[C@H]2C1 was read as IDE exosite FP 5.1.
Screening O=C(C1CCC1)N1CC(=O)N2[C@@H](CO)[C@H](c3ccc(-c4ccccc4F)cc3)[C@@H]2C1 returned IDE exosite FP -0.8.
Screening O=C(C[C@H]1C[C@@H]2c3cc(NS(=O)(=O)c4ccc(F)cc4)ccc3O[C@@H]2[C@H](CO)O1)NCCN1CCCCC1 returned IDE exosite FP -0.12.
N#C[C@@H]1N[C@H](CO)[C@@H]1c1ccc(-c2ccccc2F)cc1 was read as IDE exosite FP 4.7.
`CC(C)C[C@H]1COCn2nncc2CC[C@H](C)C(=O)N1` gave IDE exosite FP -1.3.
CCC(=O)N1CCCCN2[C@H](C1)[C@H](c1ccc(/C=C/c3ccccc3)cc1)[C@@H]2CO was read as IDE exosite FP -10*.
For Cc1ccc(-c2ccc([C@@H]3[C@H](CO)N4C(=O)CN(C(=O)c5ccncc5)C[C@@H]34)cc2)cc1 the results were IDE exosite FP 1.8.
`Cc1ccccc1-c1ccc([C@@H]2[C@@H](CO)N3C(=O)CN(S(C)(=O)=O)C[C@@H]23)cc1` gave IDE exosite FP -13*.
For C[C@H](CO)N1C[C@H](C)[C@@H](CN(C)S(=O)(=O)c2ccc(Oc3ccccc3)nc2)OCc2cnnn2CCCC1=O the results were IDE exosite FP -1.7.
Screening O=C(C1CCOCC1)N1CC(=O)N2[C@H](CO)[C@@H](c3ccc(Br)cc3)[C@@H]2C1 returned IDE exosite FP -2.6.
`O=C(C1CC1)N1CC(=O)N2[C@@H](CO)[C@@H](c3ccc(C#CCc4ccccc4)cc3)[C@@H]2C1` gave IDE exosite FP -3.3*.
For CN(C)C(=O)C[C@@H]1CC[C@@H]2[C@H](COc3ccc(NC(=O)C4CCCCC4)cc3C(=O)N2C)O1 the results were IDE exosite FP -1.2.
COc1cccc(-c2ccc(C3[C@H]4CNC[C@@H]3N4C(=O)Nc3ccc(C(F)(F)F)cc3)cc2)c1 (stereo not given in full) was read as IDE exosite FP 2.1.
COCC(=O)N1[C@H](C#N)[C@H](c2ccccc2)[C@H]1CO was read as IDE exosite FP 3.7.
Screening O=C(Nc1ccc(F)cc1)N1CC(=O)N2[C@@H](CO)[C@@H](c3ccc(C#Cc4ccccc4)cc3)[C@@H]2C1 returned IDE exosite FP -1.8.
Screening Cc1ccccc1-c1ccc([C@@H]2[C@H](CO)N3C(=O)CN(C(=O)c4cccnc4)C[C@@H]23)cc1 returned IDE exosite FP -7.2*.
For O=C(C[C@H]1CC[C@H]2[C@@H](COC[C@@H](O)CN2Cc2ccc3c(c2)OCO3)O1)N1CCCCC1 the results were IDE exosite FP -1.8.
For Cc1ccc(-c2ccc([C@H]3[C@H](CO)N4C(=O)CN(C(=O)c5ccncc5)C[C@@H]34)cc2)cc1 the results were IDE exosite FP -3.2*.
For COc1ccc(S(=O)(=O)Nc2cccc3c2O[C@H](CN(C)CC2CCCCC2)[C@@H](C)CN([C@@H](C)CO)C3=O)cc1 the results were IDE exosite FP -1.3.
For COc1cccc(-c2ccc([C@H]3[C@H](CO)N4CCCCN(C(=O)c5ccc(F)cc5)C[C@@H]34)cc2)c1 the results were IDE exosite FP -2.
`COc1ccc2c3c(n(C)c2c1)[C@H](CO)N(C(=O)C1CC1)CC31CN(Cc2ccccc2OC)C1` gave IDE exosite FP 1.5.
`O=C(CN1CCOCC1)N1CCCCN2[C@H](CO)[C@@H](c3ccc(-c4ccccc4F)cc3)[C@H]2C1` gave IDE exosite FP 1.6.
`CS(=O)(=O)Nc1ccc2c(c1)[C@@H]1C[C@H](CC(=O)NCCc3ccccc3)O[C@H](CO)[C@@H]1O2` gave IDE exosite FP 0.84.
Screening CC(=O)N1CC(=O)N2[C@H](CO)[C@@H](c3ccc(C#Cc4cccnc4)cc3)[C@H]2C1 returned IDE exosite FP 1.5.
